Activity calls are given as the source filed them.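 The calls were made as follows, unless noted: active = inhibition above 20% together with a positive visual image hit; inconclusive = visual image hit but inhibition not above 20%; inactive = no visual image hit.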
Legend:
[1] = inhibitors of TNFa-induced NFkB p65 translocation, primary screen, imaging, HUVEC, MLSMR starter and 10KST1 sets (AID 438); details: HUVEC TNFa-induced p65 nuclear translocation; cell count: measured here: nuclei count (cytotoxicity indicator), at 2.08 µM; inhibition: at 2 µM, stronger effect = higher value, 0% TNFa-plus-vehicle, 100% no-TNFa wells;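 also: compound added about 3h40 before a 20 min TNFalpha stimulation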;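 as to inhibition: signal is the nuclear over cytoplasmic p65 intensity ratio per well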
[2] = inhibitors of mutant huntingtin aggregation, primary screen, imaging, exon1htt(103Q)mCFP cells, high-content imaging (AID 483;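 active = visual image review flags a hit and inhibition of aggregation exceeds 20%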;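 also: compound exposure lasted 3 days before fixation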;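 as to nuclei count: percent of the per-plate median nuclei count of sample wells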); details: exon1htt(103Q)mCFP cell line, aggregate imaging, at 2 µM; inhibition of aggregation: stronger effect = higher value; nuclei count: measured here: cell count, toxicity
[3] = inhibitors of E-selectin induction by TNFa, primary screen, imaging, HUVEC, immunofluorescence, MLSMR starter and 10KST1 sets (AID 487;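 active = visually confirmed hit in the image check and inhibition above 20%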;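 as to inhibition: signal is fraction of cell area covered by stained E-selectin grains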;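 as to nuclei count: 100% = median nuclei count of all wells on the same plate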); details: HUVEC TNFalpha-induced E-selectin immunofluorescence imaging, at 2 µM; inhibition: stronger effect = higher value; nuclei count: measured here: cell number, toxicity
[4] = target: Voltage-gated potassium channel subunit beta-2 (Rattus norvegicus) (UniProt P62483); assay: KvBeta enzyme negative modulators, primary screen, biochemical, NADPH fluorescence (AID 622;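 active = fluorescence slope higher than the sample average by over 3 SD, cut at about -0.22 in these data, passing the limit was not always enough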;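 also: slope of raw intensity against log time taken from 70 to 1610 s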); details: recombinant KvBeta, 4-cyanobenzaldehyde reduction, at 10 µM, stronger effect = higher value
[5] = target: Voltage-gated potassium channel subunit beta-2 (Rattus norvegicus) (UniProt P62483); assay: KvBeta positive modulators, primary screen, biochemical, NADPH fluorescence (AID 623;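 active = NADPH fluorescence slope more negative than the mean of all samples by about 3 SD, 99.7% confidence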;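 also: fluorescence intensity change per second fitted from 20 to 320 s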); details: Recombinant KvBeta, NADPH fluorescence decrease slope, 10 min; at 10 µM; stronger effect = lower value
[6] = target: Alpha-2C adrenergic receptor (Homo sapiens) (UniProt P18825); assay: modulators of alpha2C/GIRK thallium flux, primary screen, cell-based, HEK293 alpha2C/GIRK1/2 (AID 624;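 active = fluorescence slope after compound addition differing from the mean of all screened samples at 99.7% confidence, in either direction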;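 also: slope of fluorescence ratio to pre-addition baseline per second over 15 to 24 s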); details: thallium flux BTC fluorescence, at 10 µM, actives lie on both sides
[7] = inhibitors of Sendai virus-induced IRF3 signaling, primary screen, TLR/RLR signaling modifier project, cell-based, Sendai virus stimulus, luciferase, 10K MLSCN set (AID 602276;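 active = inhibition at or above 50% at 10 µM; inactive = inhibition below 50%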;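 also: firefly luciferase from ISG56 promoter only with Renilla not read in this screen; 0% = Sendai virus plus DMSO and 100% = medium plus DMSO without virus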); details: HEK293 RL24 IRF3 luciferase reporter, at 10 µM, stronger effect = higher value
[8] = inhibitors of poly I:C-induced TLR3 signaling, primary screen, cell-based, poly I:C stimulus, luciferase, 10K MLSCN set (AID 602277;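 active = inhibition of the reporter signal at or above 50%; inactive = inhibition below 50%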); details: HEK293-TLR3 RL24 IRF3 luciferase reporter, at 10 µM, stronger effect = higher value

Sequence of Voltage-gated potassium channel subunit beta-2 (Rattus norvegicus) (P62483 whole entry, looked up): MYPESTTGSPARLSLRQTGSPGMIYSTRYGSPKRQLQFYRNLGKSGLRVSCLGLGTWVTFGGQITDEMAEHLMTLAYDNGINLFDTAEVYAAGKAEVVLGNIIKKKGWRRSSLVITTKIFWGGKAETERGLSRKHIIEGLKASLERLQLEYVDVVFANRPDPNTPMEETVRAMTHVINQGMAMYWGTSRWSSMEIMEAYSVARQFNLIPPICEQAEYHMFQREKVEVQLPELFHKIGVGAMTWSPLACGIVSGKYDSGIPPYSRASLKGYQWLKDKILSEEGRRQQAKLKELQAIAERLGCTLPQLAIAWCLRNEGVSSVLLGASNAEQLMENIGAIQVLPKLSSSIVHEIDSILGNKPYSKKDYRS
Sequence of Alpha-2C adrenergic receptor (Homo sapiens) (P18825 whole entry, looked up): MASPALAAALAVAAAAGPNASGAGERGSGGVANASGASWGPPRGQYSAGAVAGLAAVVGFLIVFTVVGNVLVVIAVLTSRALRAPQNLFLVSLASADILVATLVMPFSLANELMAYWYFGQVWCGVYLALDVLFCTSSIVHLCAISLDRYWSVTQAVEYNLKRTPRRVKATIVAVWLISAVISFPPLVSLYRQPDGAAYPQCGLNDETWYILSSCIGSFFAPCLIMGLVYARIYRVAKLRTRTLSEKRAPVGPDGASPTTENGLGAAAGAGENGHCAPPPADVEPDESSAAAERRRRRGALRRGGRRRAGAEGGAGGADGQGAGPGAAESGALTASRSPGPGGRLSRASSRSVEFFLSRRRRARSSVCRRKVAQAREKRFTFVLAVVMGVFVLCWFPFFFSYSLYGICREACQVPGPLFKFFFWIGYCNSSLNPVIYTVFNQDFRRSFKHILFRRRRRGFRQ

**Q.** What does the source list for CCCc1cc(Nc2cccc(OC)c2)n2ncnc2n1?
**A.** cell count [1]: 708; inhibition [1]: -9.9% (inactive); inhibition of aggregation [2]: -22.9% (inactive); nuclei count [2]: 100%; inhibition [3]: -8.3% (inactive); nuclei count [3]: 111%; fluorescence slope [4]: -0.321 (inactive); NADPH fluorescence slope [5]: -3e-05 (inactive); slope [6]: 0.00589 (inactive); inhibition [7]: 12.1% (inactive); inhibition [8]: 16.3% (inactive)

**Q.** With CC(=O)c1c(C)nn(CC(O)COc2ccc3c(c2)CCC3)c1C (stereo not given) as the molecule, how does the cell count [1] read?
**A.** 751

**Q.** What about the inhibition [1] of the same molecule?
**A.** -4.3% (inactive)

**Q.** What about the inhibition of aggregation [2] of the same molecule?
**A.** 7.3% (inactive)

**Q.** What about the nuclei count [2] of the same molecule?
**A.** 97.4%

**Q.** And the inhibition [3]?
**A.** -169% (inactive)

**Q.** And the nuclei count [3]?
**A.** 126%

**Q.** And the fluorescence slope [4]?
**A.** -0.435 (inactive)

**Q.** What about the NADPH fluorescence slope [5] of the same molecule?
**A.** 4e-05 (inactive)

**Q.** What about the slope [6] of the same molecule?
**A.** 0.00662 (inactive)

**Q.** And the inhibition [7]?
**A.** -13.5% (inactive)

**Q.** What about the inhibition [8] of the same molecule?
**A.** -41.8% (inactive)

**Q.** What does the source list for Nn1cc(-c2ccccc2)nc1SCC(=O)N1CCN(S(=O)(=O)c2ccccc2)CC1?
**A.** cell count [1]: 341; inhibition [1]: -17.9% (inactive); inhibition of aggregation [2]: 13.8% (inactive); nuclei count [2]: 102%; inhibition [3]: -23.8% (inactive); nuclei count [3]: 106%; fluorescence slope [4]: -0.421 (inactive); NADPH fluorescence slope [5]: 4.3e-05 (inactive); slope [6]: 0.00477 (inactive); inhibition [7]: 8.62% (inactive); inhibition [8]: 12.7% (inactive)

**Q.** With CC1Cc2ccccc2N1C(=O)c1cccnc1 (stereo not given) as the molecule, how does the cell count [1] read?
**A.** 254

**Q.** What about the inhibition [1] of the same molecule?
**A.** -1% (inactive)

**Q.** What about the inhibition of aggregation [2] of the same molecule?
**A.** -30.3% (inactive)

**Q.** What about the nuclei count [2] of the same molecule?
**A.** 106%

**Q.** And the inhibition [3]?
**A.** -64.3% (inactive)

**Q.** What about the nuclei count [3] of the same molecule?
**A.** 103%

**Q.** What about the fluorescence slope [4] of the same molecule?
**A.** -0.422 (inactive)

**Q.** What about the NADPH fluorescence slope [5] of the same molecule?
**A.** -8.5e-05 (inactive)

**Q.** What about the slope [6] of the same molecule?
**A.** 0.00616 (inactive)

**Q.** What about the inhibition [7] of the same molecule?
**A.** 14.1% (inactive)

**Q.** And the inhibition [8]?
**A.** 25.5% (inactive)

**Q.** Which cell count [1] does the source give for CNC(=O)NCCN1CCCC1=O here?
**A.** 505

**Q.** What about the inhibition [1] of the same molecule?
**A.** 4.5% (inactive)

**Q.** And the inhibition of aggregation [2]?
**A.** -26.4% (inactive)

**Q.** And the nuclei count [2]?
**A.** 111%

**Q.** What about the inhibition [3] of the same molecule?
**A.** -83.1% (inactive)

**Q.** What about the nuclei count [3] of the same molecule?
**A.** 123%

**Q.** What about the fluorescence slope [4] of the same molecule?
**A.** -0.335 (inactive)

**Q.** What about the NADPH fluorescence slope [5] of the same molecule?
**A.** -3.4e-05 (inactive)

**Q.** What about the slope [6] of the same molecule?
**A.** 0.00479 (inactive)

**Q.** And the inhibition [7]?
**A.** 9.55% (inactive)

**Q.** What about the inhibition [8] of the same molecule?
**A.** 11.8% (inactive)

**Q.** What does the source list for C=CCNC(=O)C1CC(=O)N(c2ccc(OCC(=O)Nc3ccc(OC)cc3)cc2)C1 (stereo not given)?
**A.** cell count [1]: 393; inhibition [1]: 0.7% (inactive); inhibition of aggregation [2]: 7.7% (inactive); nuclei count [2]: 104%; inhibition [3]: -93.7% (inactive); nuclei count [3]: 128%; fluorescence slope [4]: -0.339 (inactive); NADPH fluorescence slope [5]: -4.8e-05 (inactive); slope [6]: 0.00432 (inactive); inhibition [7]: 5.59% (inactive); inhibition [8]: 5.9% (inactive)

**Q.** Which cell count [1] does the source give for O=C1C/C(=C/NCc2ccccc2)C(=O)N1 here?
**A.** 464

**Q.** What about the inhibition [1] of the same molecule?
**A.** -7.4% (inactive)

**Q.** What about the inhibition of aggregation [2] of the same molecule?
**A.** 22.7% (inactive)

**Q.** And the nuclei count [2]?
**A.** 67.6%

**Q.** What about the inhibition [3] of the same molecule?
**A.** -106% (inactive)

**Q.** What about the nuclei count [3] of the same molecule?
**A.** 95.9%

**Q.** What about the fluorescence slope [4] of the same molecule?
**A.** -0.423 (inactive)

**Q.** What about the NADPH fluorescence slope [5] of the same molecule?
**A.** -2.2e-05 (inactive)

**Q.** What about the slope [6] of the same molecule?
**A.** 0.0024 (inactive)

**Q.** And the inhibition [7]?
**A.** 4.55% (inactive)

**Q.** What about the inhibition [8] of the same molecule?
**A.** 30.7% (inactive)

**Q.** Which cell count [1] does the source give for Cc1nc2sc(C(c3cccc(F)c3)N3CCC(C)CC3)c(O)n2n1 (stereo not given) here?
**A.** 231

**Q.** And the inhibition [1]?
**A.** -5.4% (inactive)

**Q.** And the inhibition of aggregation [2]?
**A.** -13.1% (inactive)

**Q.** And the nuclei count [2]?
**A.** 109%

**Q.** And the inhibition [3]?
**A.** 9.7% (inactive)

**Q.** And the nuclei count [3]?
**A.** 108%

**Q.** What about the fluorescence slope [4] of the same molecule?
**A.** -0.524 (inactive)

**Q.** What about the NADPH fluorescence slope [5] of the same molecule?
**A.** -7.2e-05 (inactive)

**Q.** What about the slope [6] of the same molecule?
**A.** 0.00644 (inactive)

**Q.** And the inhibition [7]?
**A.** 14.4% (inactive)

**Q.** And the inhibition [8]?
**A.** 17% (inactive)

**Q.** What does the source list for Cc1cc(C)c2nc(C(F)(F)F)nc(NCCCN3CCCC3=O)c2c1?
**A.** cell count [1]: 277; inhibition [1]: 5% (inactive); inhibition of aggregation [2]: 21.4% (inactive); nuclei count [2]: 80.7%; inhibition [3]: -230% (inactive); nuclei count [3]: 97.5%; fluorescence slope [4]: -0.484 (inactive); NADPH fluorescence slope [5]: -2.3e-05 (inactive); slope [6]: 0.00428 (inactive); inhibition [7]: 16.5% (inactive); inhibition [8]: 18.3% (inactive)

**Q.** What does the source list for Cc1c(NS(=O)(=O)c2ccc3c(c2)n(C)c(=O)n3C)c(=O)n(-c2ccccc2)n1C?
**A.** cell count [1]: 582; inhibition [1]: 2.7% (inactive); inhibition of aggregation [2]: -2% (inactive); nuclei count [2]: 99.2%; inhibition [3]: 28% (inactive); nuclei count [3]: 93%; fluorescence slope [4]: -0.616 (inactive); NADPH fluorescence slope [5]: 1.5e-05 (inactive); slope [6]: 0.00372 (inactive); inhibition [7]: 15.8% (inactive); inhibition [8]: 13.4% (inactive)

Reference: PubChem BioAssay
